# Source: PubChem BioAssay AID1159580 (chemical genetic matrix, 2015)
# Where “and” joins values, the source holds several entries; their conditions need not be identical. Identical values can stand only once. Screen size: about 5,500 compounds; about 2,000 (36%) were called active. Not shown: some 18% with an inconclusive outcome. Some of the results follow. A number with no mark means an inactive call. No stated cut-off is given here; in the data, active means normalized growth mostly below about 0.91 (no sharp cut-off); inconclusive means no clear call, values can overlap the other calls; inactive means mostly above about 0.92.
# Assay: chemical genetic growth profiling, strain panel (AID 1159580);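 further: tested at 20 µM; growth read once vehicle control cultures reached saturation at 30 °C; 1 = growth at the plate median or of vehicle wells; lower values mean less growth of the strain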
# Settings: S. cerevisiae deletion strains, growth OD
smiles,measurement,setting,value
CN(C)CCOC(=O)COc1ccc(Cl)cc1,normalized growth,"locus YAL013W, strain DEP1, hits give low values",1.02
same,normalized growth,"locus YAL021C, strain ccr4, hits give low values",0.955
same,normalized growth,"locus YAL026C, strain drs2, hits give low values",0.968
same,normalized growth,"locus YAL030W, strain snc1, hits give low values",0.973
same,normalized growth,"locus YAL040C, strain CLN3, hits give low values",1.06
same,normalized growth,"locus YBL061C, strain skt5, hits give low values",0.966
same,normalized growth,"locus YBR009C, strain hhf1, hits give low values",0.984
same,normalized growth,"locus YBR021W, strain FUR4, hits give low values",0.95
same,normalized growth,"locus YBR023C, strain chs3, hits give low values",0.965
same,normalized growth,"locus YBR171W, strain sec66, hits give low values",0.969
same,normalized growth,"locus YBR229C, strain ROT2, hits give low values",1.01
same,normalized growth,"locus YBR231C, strain swc5, hits give low values",0.96
same,normalized growth,"locus YBR279W, strain paf1, hits give low values",0.987
same,normalized growth,"locus YCL011C, strain gbp2, hits give low values",0.957
same,normalized growth,"locus YCL016C, strain dcc1, hits give low values",0.969
same,normalized growth,"locus YCL029C, strain bik1, hits give low values",1.04
same,normalized growth,"locus YCL061C, strain MRC1, hits give low values",0.969
same,normalized growth,"locus YCL069W, strain vba3, hits give low values",0.974
same,normalized growth,"locus YCR088W, strain abp1, hits give low values",0.956
same,normalized growth,"locus YDL005C, strain med2, hits give low values",0.972
same,normalized growth,"locus YDL035C, strain GPR1, hits give low values",1.05
same,normalized growth,"locus YDL040C, strain nat1, hits give low values",0.973
same,normalized growth,"locus YDL074C, strain BRE1, hits give low values",1.05
same,normalized growth,"locus YDL101C, strain DUN1, hits give low values",1.02
same,normalized growth,"locus YDL134C, strain PPH21, hits give low values",1.01
same,normalized growth,"locus YDL185W, strain tfp1, hits give low values",1.03
same,normalized growth,"locus YDL192W, strain arf1, hits give low values",1.04
same,normalized growth,"locus YDR001C, strain nth1, hits give low values",0.965
same,normalized growth,"locus YDR069C, strain doa4, hits give low values",0.953
same,normalized growth,"locus YDR101C, strain arx1, hits give low values",1.03
same,normalized growth,"locus YDR137W, strain rgp1, hits give low values",1.21 [resistant] (active)
same,normalized growth,"locus YDR150W, strain NUM1, hits give low values",1.03
same,normalized growth,"locus YDR159W, strain sac3, hits give low values",0.944
same,normalized growth,"locus YDR162C, strain NBP2, hits give low values",1.03
same,normalized growth,"locus YDR195W, strain ref2",1.02
same,normalized growth,"locus YDR297W, strain sur2, hits give low values",0.963
same,normalized growth,"locus YDR318W, strain mcm21, hits give low values",1.06
same,normalized growth,"locus YDR334W, strain swr1, hits give low values",0.933
same,normalized growth,"locus YDR335W, strain msn5, hits give low values",0.969
same,normalized growth,"locus YDR388W, hits give low values",1.03
same,normalized growth,"locus YDR392W, strain spt3, hits give low values",0.974
same,normalized growth,"locus YDR502C, strain sam2, hits give low values",1.09 [resistant] (active)
same,normalized growth,"locus YEL003W, strain gim4, hits give low values",0.957
same,normalized growth,"locus YEL037C, strain rad23, hits give low values",0.969
same,normalized growth,"locus YEL061C, strain CIN8 (second series), hits give low values",0.972
same,normalized growth,"locus YEL061C, strain CIN8, hits give low values",1.02
same,normalized growth,"locus YER002W, strain NOP16, hits give low values",0.971
same,normalized growth,"locus YER015W, strain faa2, hits give low values",0.972
same,normalized growth,"locus YER016W, strain bim1, hits give low values",0.968
same,normalized growth,"locus YER110C, hits give low values",1.05
same,normalized growth,"locus YER111C, strain swi4, hits give low values",0.98
same,normalized growth,"locus YER155C, strain BEM2 (second series), hits give low values",0.962
same,normalized growth,"locus YER155C, strain BEM2, hits give low values",1.01
same,normalized growth,"locus YER167W, strain BCK2, hits give low values",1.01
same,normalized growth,"locus YFR010W, strain ubp6, hits give low values",0.965
same,normalized growth,"locus YGL078C, strain dbp3, hits give low values",1.04
same,normalized growth,"locus YGL086W, strain mad1, hits give low values",1.06
same,normalized growth,"locus YGL167C, strain pmr1, hits give low values",0.968
same,normalized growth,"locus YGL173C, strain kem1, hits give low values",0.975
same,normalized growth,"locus YGL227W, strain vid30, hits give low values",0.965
same,normalized growth,"locus YGL240W, strain doc1, hits give low values",0.967
same,normalized growth,"locus YGL248W, strain PDE1, hits give low values",1.01
same,normalized growth,"locus YGL253W, strain hxk2, hits give low values",0.968
same,normalized growth,"locus YGR078C, strain PAC10, hits give low values",1.05
same,normalized growth,"locus YGR135W, strain pre9, hits give low values",1.03
same,normalized growth,"locus YGR229C, strain SMI1, hits give low values",1.06
same,normalized growth,"locus YGR252W, strain gcn5, hits give low values",1.01
same,normalized growth,"locus YHR013C, strain ard1, hits give low values",0.983
same,normalized growth,"locus YHR027C, strain rpn1, hits give low values",0.96
same,normalized growth,"locus YHR030C, strain SLT2, hits give low values",1.02 and 1.08
same,normalized growth,"locus YHR079C, strain IRE1 (second series), hits give low values",1.03
same,normalized growth,"locus YHR079C, strain IRE1, hits give low values",1.11
same,normalized growth,"locus YHR094C, strain hxt1, hits give low values",1.02
same,normalized growth,"locus YHR129C, strain ARP1, hits give low values",1.02
same,normalized growth,"locus YHR142W, strain chs7, hits give low values",0.962
same,normalized growth,"locus YHR200W, strain rpn10, hits give low values",1.06
same,normalized growth,"locus YIL066C, strain RNR3, hits give low values",1.04
same,normalized growth,"locus YIL073C, strain SPO22, hits give low values",1.08
same,normalized growth,"locus YIL125W, strain kgd1, hits give low values",1.01
same,normalized growth,"locus YIR030C, strain dcg1, hits give low values",1.03
same,normalized growth,"locus YJL092W, strain hpr5, hits give low values",0.943
same,normalized growth,"locus YJL095W, strain BCK1 (second series), hits give low values",0.965
same,normalized growth,"locus YJL095W, strain BCK1, hits give low values",1.05 and 1.09
same,normalized growth,"locus YJL115W, strain asf1, hits give low values",0.947
same,normalized growth,"locus YJL129C, strain trk1, hits give low values",1
same,normalized growth,"locus YJL134W, strain LCB3, hits give low values",1.01
same,normalized growth,"locus YJL154C, strain vps35, hits give low values",0.971
same,normalized growth,"locus YJL164C, strain tpk1, hits give low values",0.97
same,normalized growth,"locus YJL166W, strain qcr8, hits give low values",0.981
same,normalized growth,"locus YJL168C, strain set2, hits give low values",1.02
same,normalized growth,"locus YJL187C, strain SWE1 (second series), hits give low values",1.04
same,normalized growth,"locus YJL187C, strain SWE1, hits give low values",0.981
same,normalized growth,"locus YJR043C, strain POL32, hits give low values",1.09
same,normalized growth,"locus YJR066W, strain TOR1, hits give low values",0.974
same,normalized growth,"locus YJR075W, strain HOC1, hits give low values",0.98
